The experiment has as its system firefly luciferase (FLuc). Put plainly: residual bioluminescent signal relative to negative (DMSO) control; higher = less interference (more residual luciferase signal). The procedure: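 Purified luciferase (FLuc 10 nM + 10 uM D-luciferin; NLuc 10 pM + 10 uM furimazine; RLuc 50 pM + 2 uM coelenterazine) in 384-well plates; metal salt pre-incubated with enzyme 10 min at RT, substrate added and luminescence read after 10 min. Signal normalised to plate DMSO negative control (% N_VALUE = x/mean neg *100); triplicate wells at 0.01, 1 and 5 mM salt.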

The mark [1] stands for this setting: metal salt concentration 0.01 mM, HEPES conditions (100 mM HEPES, 5 mM MgSO4, 10 uM ATP, pH 7.5).
The mark [2] stands for this setting: metal salt concentration 0.01 mM, screening conditions (0.5 mM Tris, 50 mM glycine, 0.5 mM EDTA, 5 mM MgSO4, 10 uM ATP, pH 7.6).
Where [3] appears, read: metal salt concentration 1 mM, HEPES conditions (100 mM HEPES, 5 mM MgSO4, 10 uM ATP, pH 7.5).
Where [4] appears, read: metal salt concentration 1 mM, screening conditions (0.5 mM Tris, 50 mM glycine, 0.5 mM EDTA, 5 mM MgSO4, 10 uM ATP, pH 7.6).
[5] abbreviates: metal salt concentration 5 mM, HEPES conditions (100 mM HEPES, 5 mM MgSO4, 10 uM ATP, pH 7.5).
Setting [6] is: metal salt concentration 5 mM, screening conditions (0.5 mM Tris, 50 mM glycine, 0.5 mM EDTA, 5 mM MgSO4, 10 uM ATP, pH 7.6).

± gives the standard deviation of the averaged measurements.

With `O=[N+]([O-])[O-].[Li+]` [lithium nitrate], the residual bioluminescent signal was 92.2 ± 20% under setting [1]; 93 ± 5.3% under setting [2]; 92.2 ± 40% under setting [3]; 85.8 ± 4.8% under setting [4]; 90.5 ± 3.9% under setting [5]; 74.5 ± 2.7% under setting [6].

With `O=[N+]([O-])[O-].O=[N+]([O-])[O-].[Cu+2]` [copper(II) nitrate], the residual bioluminescent signal reads like this: under setting [1], 2.58 ± 1%; under setting [2], 108 ± 11%; under setting [3], 0.407%; under setting [4], 0.712 ± 0.4%; under setting [5], 0.95 ± 0.62%; under setting [6], 0.553 ± 0.32%.

Take `O=[N+]([O-])[O-].O=[N+]([O-])[O-].[Cd+2]` [cadmium nitrate]: the residual bioluminescent signal reads like this: under setting [1], 2.44 ± 1.8%; under setting [2], 95.2 ± 4.7%; under setting [3], 1.09 ± 0.62%; under setting [4], 0.343 ± 0.12%; under setting [5], 1.09 ± 0.62%; under setting [6], 0.211 ± 0.17%.

`[Cl][Sn][Cl]` [tin(II) chloride]: the residual bioluminescent signal under setting [1] stood at 41.7 ± 13%; the residual bioluminescent signal under setting [2] turned out to be 90.8 ± 3.9%; the residual bioluminescent signal under setting [3] is 1.22 ± 0.41%; the residual bioluminescent signal under setting [4] was 0.369 ± 0.12%; the residual bioluminescent signal under setting [5] was determined as 1.9 ± 0.62%; the residual bioluminescent signal under setting [6] worked out at 0.553 ± 0.079%.

For `O=[N+]([O-])[O-].[Ag+]` [silver nitrate], the residual bioluminescent signal reads like this: under setting [1], 1.36 ± 0.62%; under setting [2], 1.13 ± 0.6%; under setting [3], 1.36 ± 1.6%; under setting [4], 0.316 ± 0.079%; under setting [5], 1.49 ± 0.62%; under setting [6], 0.369 ± 0.17%.

Turning to `O=[N+]([O-])[O-].O=[N+]([O-])[O-].[Ca+2]` [calcium nitrate], the residual bioluminescent signal is 70 ± 9.6% under setting [1]; 75.6 ± 6.7% under setting [2]; 67.2 ± 14% under setting [3]; 60.2 ± 8.9% under setting [4]; 29.2 ± 2.8% under setting [5]; 24.5 ± 3.4% under setting [6].

Values taken from the supplement of paper PMC11628255, “Interference of metal ions on the bioluminescent signal of firefly, Renilla, and NanoLuc luciferases in high-throughput screening assays” (Frontiers in Chemistry, 2024).
